The text below walks through data of PubChem BioAssay.

Activity calls are given as the source filed them.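 Rule for the calls, unless noted: active = visual image review flags a hit and inhibition of aggregation exceeds 20%; inconclusive = visual hit but inhibition at or below 20%; inactive = no hit on visual image review.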

The nature of assay [1]: inhibitors of TNFa-induced NFkB p65 translocation, primary screen, imaging, HUVEC, MLSMR starter and 10KST1 sets (AID 438;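 active = inhibition above 20% together with a positive visual image hit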;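 note: compound added about 3h40 before a 20 min TNFalpha stimulation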;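 for inhibition: signal is the nuclear over cytoplasmic p65 intensity ratio per well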). The conditions noted are these: HUVEC TNFa-induced p65 nuclear translocation; cell count: measured here: nuclei count (cytotoxicity indicator), at 2.08 µM; inhibition: at 2 µM, stronger effect = higher value, 0% TNFa-plus-vehicle, 100% no-TNFa wells.
The nature of assay [2]: inhibitors of mutant huntingtin aggregation, primary screen, imaging, exon1htt(103Q)mCFP cells, high-content imaging (AID 483).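 For nuclei count: percent of the per-plate median nuclei count of sample wells.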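 Note: compound exposure lasted 3 days before fixation.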 To be noted: exon1htt(103Q)mCFP cell line, aggregate imaging, at 2 µM; inhibition of aggregation: stronger effect = higher value; nuclei count: measured here: cell count, toxicity.
Assay [3] can be described thus: inhibitors of E-selectin induction by TNFa, primary screen, imaging, HUVEC, immunofluorescence, MLSMR starter and 10KST1 sets (AID 487;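 active = visually confirmed hit in the image check and inhibition above 20%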;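 for inhibition: signal is fraction of cell area covered by stained E-selectin grains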;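 for nuclei count: 100% = median nuclei count of all wells on the same plate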). To be noted: HUVEC TNFalpha-induced E-selectin immunofluorescence imaging, at 2 µM; inhibition: stronger effect = higher value; nuclei count: measured here: cell number, toxicity.
The target in assay [4] is Voltage-gated potassium channel subunit beta-2 (Rattus norvegicus) (UniProt P62483). As to the kind of experiment: KvBeta enzyme negative modulators, primary screen, biochemical, NADPH fluorescence (AID 622;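 active = fluorescence slope higher than the sample average by over 3 SD, cut at about -0.22 in these data, passing the limit was not always enough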;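 note: slope of raw intensity against log time taken from 70 to 1610 s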). The conditions noted are these: recombinant KvBeta, 4-cyanobenzaldehyde reduction, at 10 µM, stronger effect = higher value.
Assay [5] shares this target. As to the kind of experiment: KvBeta positive modulators, primary screen, biochemical, NADPH fluorescence (AID 623;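 active = NADPH fluorescence slope more negative than the mean of all samples by about 3 SD, 99.7% confidence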;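 note: fluorescence intensity change per second fitted from 20 to 320 s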). To be noted: Recombinant KvBeta, NADPH fluorescence decrease slope, 10 min; at 10 µM; stronger effect = lower value.
Assay [6] concerns the target Alpha-2C adrenergic receptor (Homo sapiens) (UniProt P18825). In words: modulators of alpha2C/GIRK thallium flux, primary screen, cell-based, HEK293 alpha2C/GIRK1/2 (AID 624;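 active = fluorescence slope after compound addition differing from the mean of all screened samples at 99.7% confidence, in either direction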;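 note: slope of fluorescence ratio to pre-addition baseline per second over 15 to 24 s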). To be noted: thallium flux BTC fluorescence, at 10 µM, actives lie on both sides.
Assay [7] is described as follows: inhibitors of Sendai virus-induced IRF3 signaling, primary screen, TLR/RLR signaling modifier project, cell-based, Sendai virus stimulus, luciferase, 10K MLSCN set (AID 602276;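 active = inhibition at or above 50% at 10 µM; inactive = inhibition below 50%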;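 note: firefly luciferase from ISG56 promoter only with Renilla not read in this screen; 0% = Sendai virus plus DMSO and 100% = medium plus DMSO without virus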). The conditions noted are these: HEK293 RL24 IRF3 luciferase reporter, at 10 µM, stronger effect = higher value.
The nature of assay [8]: inhibitors of poly I:C-induced TLR3 signaling, primary screen, cell-based, poly I:C stimulus, luciferase, 10K MLSCN set (AID 602277;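 active = inhibition of the reporter signal at or above 50%; inactive = inhibition below 50%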). The conditions noted are these: HEK293-TLR3 RL24 IRF3 luciferase reporter, at 10 µM, stronger effect = higher value. A general note: Reporter assays use an easily measured gene product as a stand-in for the process of interest.

Voltage-gated potassium channel subunit beta-2 (Rattus norvegicus), sequence (P62483 whole entry, looked up): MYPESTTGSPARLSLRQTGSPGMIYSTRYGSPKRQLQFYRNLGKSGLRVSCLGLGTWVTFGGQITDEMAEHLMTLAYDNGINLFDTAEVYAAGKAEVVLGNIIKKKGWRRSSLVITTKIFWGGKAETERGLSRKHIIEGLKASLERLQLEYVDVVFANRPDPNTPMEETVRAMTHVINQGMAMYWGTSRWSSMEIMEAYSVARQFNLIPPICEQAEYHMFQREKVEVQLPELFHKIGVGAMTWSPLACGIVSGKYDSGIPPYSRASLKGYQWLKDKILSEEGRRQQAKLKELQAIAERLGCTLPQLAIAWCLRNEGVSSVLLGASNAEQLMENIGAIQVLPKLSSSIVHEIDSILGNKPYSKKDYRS
Alpha-2C adrenergic receptor (Homo sapiens), sequence (P18825 whole entry, looked up): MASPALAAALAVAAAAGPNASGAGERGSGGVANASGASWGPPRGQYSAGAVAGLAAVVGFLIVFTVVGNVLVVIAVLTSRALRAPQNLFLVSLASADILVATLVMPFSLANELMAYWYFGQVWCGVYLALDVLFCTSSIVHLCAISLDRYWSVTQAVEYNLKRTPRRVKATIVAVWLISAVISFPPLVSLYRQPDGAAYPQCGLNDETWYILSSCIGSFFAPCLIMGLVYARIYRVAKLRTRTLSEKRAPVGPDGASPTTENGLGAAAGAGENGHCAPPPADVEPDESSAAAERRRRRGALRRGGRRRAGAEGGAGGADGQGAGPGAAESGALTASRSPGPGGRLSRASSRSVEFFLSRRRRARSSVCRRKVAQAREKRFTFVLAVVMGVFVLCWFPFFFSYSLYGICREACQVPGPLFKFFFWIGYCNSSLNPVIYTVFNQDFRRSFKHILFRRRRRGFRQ

In the case of `CCOC(=O)C1CCN(C(=O)CN(c2ccc(Cl)c(C(F)(F)F)c2)S(C)(=O)=O)CC1`, the cell count in assay [1] turned out to be 648. Further, the inhibition is -23.5% (inactive) in assay [1], 8.7% (inactive) in assay [3], 11.7% (inactive) in assay [7] and 16.6% (inactive) in assay [8]. Besides, the inhibition of aggregation in assay [2] is -18.2% (inactive). The nuclei count was 107% in assay [2] and 52.3% in assay [3]. Besides, the fluorescence slope in assay [4] is -0.453 (inactive). Also, the NADPH fluorescence slope in assay [5] was -1.4e-05 (inactive). Further, the slope in assay [6] is 0.0048 (inactive).

For `CCCCN(C)Cc1c(O)ccc2c(-c3ccccc3)cc(=O)oc12`, in assay [1], the cell count was 303. Besides, the inhibition is 0.3% (inactive) in assay [1], -26.5% (inactive) in assay [3], -3.57% (inactive) in assay [7] and 28.4% (inactive) in assay [8]. Further, the inhibition of aggregation in assay [2] was 5% (inactive). Also, the nuclei count is 103% in assay [2] and 96.4% in assay [3]. Also, the fluorescence slope in assay [4] is -0.158 (active). In assay [5], the NADPH fluorescence slope is -2.3e-05 (inactive). In addition, the slope in assay [6] was 0.00475 (inactive).

Regarding `COC(=O)c1cc2ccsc2n1CC(=O)Nc1cc(C)cc(C)c1`, the cell count in assay [1] was found to be 510. Also, the inhibition was -9.5% (inactive) in assay [1], -22.5% (inactive) in assay [3], -21% (inactive) in assay [7] and -31% (inactive) in assay [8]. Also, in assay [2], the inhibition of aggregation was -2.7% (inactive). Besides, the nuclei count in assay [2] is 115%; in assay [3] it was 109%. Also, the fluorescence slope in assay [4] was -0.374 (inactive). In assay [5], the NADPH fluorescence slope is 9.4e-06 (inactive). The slope in assay [6] is 0.0119 (inactive).

With `O=C(Nc1c(C(=O)NCc2ccco2)cnn1-c1ccccc1)c1ccc(F)cc1`, in assay [1], the cell count stood at 400. Also, the inhibition in assay [1] was 6.3% (inactive); in assay [3], -23.9% (inactive); in assay [7] it was -1.86% (inactive); in assay [8], 15.1% (inactive). The inhibition of aggregation in assay [2] is 12.1% (inactive). For the same compound, the nuclei count came out at 81.6% in assay [2] and 89.1% in assay [3]. In assay [4], the fluorescence slope was -0.294 (inactive). The NADPH fluorescence slope in assay [5] is -2.8e-06 (inactive). Also, in assay [6], the slope is 0.00584 (inactive).

For the compound `CCCCOc1ccc(-c2ncc(C(=O)OCC)c(N)n2)cc1`, in assay [1], the cell count was 377. The inhibition in assay [1] is 1.6% (inactive); in assay [3], -71.6% (inactive); in assay [7] it was 0.257% (inactive); in assay [8], -34.4% (inactive). In addition, the inhibition of aggregation in assay [2] was 16.9% (inactive). In addition, the results for the nuclei count in assay [2] and in assay [3] were 73.4% and 115%, respectively. Besides, the fluorescence slope in assay [4] was -0.452 (inactive). In addition, in assay [5], the NADPH fluorescence slope was -4.6e-05 (inactive). Besides, the slope in assay [6] was 0.00612 (inactive).

For `CN1C(=O)C(O)(CC(=O)c2ccccc2O)c2cc(Br)ccc21` (centres undefined), the cell count in assay [1] is 608. Further, the inhibition in assay [1] is 3.4% (inactive); in assay [3] it was -59.3% (inactive); in assay [7], 7.07% (inactive); in assay [8] it was 55.8% (active). Besides, the inhibition of aggregation in assay [2] is -2.8% (inactive). Besides, the nuclei count in assay [2] was 63.4%; in assay [3] it was 124%. Further, the fluorescence slope in assay [4] is -0.439 (inactive). For the same compound, in assay [5], the NADPH fluorescence slope is -6e-05 (inactive). Besides, in assay [6], the slope is 0.00404 (inactive).

Regarding `COc1ccc(NC(=O)c2oc3ccccc3c2NC(=O)c2ccco2)cc1`, the cell count in assay [1] stood at 317. For the same compound, the inhibition was -4.8% (inactive) in assay [1], -4.1% (inactive) in assay [3], -10.3% (inactive) in assay [7] and -48.1% (inactive) in assay [8]. Besides, the inhibition of aggregation in assay [2] was 23.6% (inactive). In addition, the nuclei count came out at 95.9% in assay [2] and 95.1% in assay [3]. Further, in assay [4], the fluorescence slope was -0.411 (inactive). Moreover, the NADPH fluorescence slope in assay [5] is 2.7e-05 (inactive). For the same compound, the slope in assay [6] is 0.00551 (inactive).

`Cn1nnnc1SCC(=O)N1CCN(c2ccccc2)CC1`: in assay [1], the cell count was found to be 400. Further, the inhibition is -0.2% (inactive) in assay [1], -49.9% (inactive) in assay [3], 11.7% (inactive) in assay [7] and 27.5% (inactive) in assay [8]. Further, the inhibition of aggregation in assay [2] is 7% (inactive). Moreover, the figures for the nuclei count in assay [2] and in assay [3] were 97.4% and 97.6%, respectively. In addition, the fluorescence slope in assay [4] was -0.362 (inactive). Besides, the NADPH fluorescence slope in assay [5] is -4.2e-05 (inactive). In addition, the slope in assay [6] is 0.00625 (inactive).

Turning to `O=C(O)c1cccc(NC(=O)C2C3C=CC(C3)C2C(=O)OCC(F)(F)C(F)F)c1` (centres undefined), the cell count in assay [1] was 683. The inhibition was 8.3% (inactive) in assay [1], -33.6% (inactive) in assay [3], 10.2% (inactive) in assay [7] and 26% (inactive) in assay [8]. Moreover, the inhibition of aggregation in assay [2] was 28.9% (inactive). For the same compound, the results for the nuclei count in assay [2] and in assay [3] were 47.7% and 98.7%, respectively. Besides, in assay [4], the fluorescence slope is -0.38 (inactive). Further, in assay [5], the NADPH fluorescence slope was -3.4e-05 (inactive). Moreover, the slope in assay [6] was 0.00482 (inactive).

`COc1ccc(S(=O)(=O)NCC(=O)N(CC(=O)NCC2CCCO2)c2ccccc2C)cc1` (centres undefined): the cell count in assay [1] worked out at 251. Moreover, the inhibition is 2.2% (inactive) in assay [1], -22.6% (inactive) in assay [3], 19.2% (inactive) in assay [7] and 18.4% (inactive) in assay [8]. The inhibition of aggregation in assay [2] is -8.4% (inactive). Besides, the figures for the nuclei count in assay [2] and in assay [3] were 106% and 96.9%, respectively. In addition, the fluorescence slope in assay [4] is -0.399 (inactive). Further, the NADPH fluorescence slope in assay [5] is -6.5e-06 (inactive). Besides, the slope in assay [6] was 0.00632 (inactive).

With `Cc1ccc2nc(NC(=O)Cn3cc4c(n3)CCCCC4)sc2c1`, the cell count in assay [1] is 899. Besides, the inhibition in assay [1] was 0.5% (inactive); in assay [3], -44.1% (inactive); in assay [7], -7.98% (inactive); in assay [8] it was -11.8% (inactive). Besides, the inhibition of aggregation in assay [2] was 4% (inactive). The nuclei count in assay [2] was 100%; in assay [3], 123%. Moreover, the fluorescence slope in assay [4] was -0.581 (inactive). In assay [5], the NADPH fluorescence slope was -1.2e-05 (inactive). In addition, the slope in assay [6] was 0.00613 (inactive).

For the compound `CC1=C(C)C(=O)NC(Nc2nc(C)c3cc(C)cc(C)c3n2)N1` (centres undefined), the cell count in assay [1] was 540. Besides, the inhibition in assay [1] was -14.3% (inactive); in assay [3] it was 5.2% (inactive); in assay [7], 7.09% (inactive); in assay [8], -49.5% (inactive). The inhibition of aggregation in assay [2] is -9.7% (inactive). For the same compound, the nuclei count in assay [2] worked out at 103%; in assay [3], 115%. Also, the fluorescence slope in assay [4] was -0.285 (inactive). For the same compound, the NADPH fluorescence slope in assay [5] is -2.3e-05 (inactive). Further, in assay [6], the slope was 0.00676 (inactive).

Consider `Cc1cc(C(=O)Nc2sc3c(c2C#N)CCCCC3)cs1`, for which the cell count in assay [1] came out at 651. Also, the inhibition in assay [1] is 6% (inactive); in assay [3], -7.5% (inactive); in assay [7] it was -33.9% (inactive); in assay [8], -119% (inactive). For the same compound, in assay [2], the inhibition of aggregation was -8.1% (inactive). Moreover, the values for the nuclei count in assay [2] and in assay [3] were 107% and 100%, respectively. Besides, the fluorescence slope in assay [4] was -0.581 (inactive). For the same compound, the NADPH fluorescence slope in assay [5] is -1.2e-05 (inactive). The slope in assay [6] is 0.00236 (inactive).

For `Cc1c(Cl)cccc1NC(=O)CCN1CCCCC1`, in assay [1], the cell count came out at 329. Also, the inhibition in assay [1] is -1.3% (inactive); in assay [3], -67.3% (inactive); in assay [7] it was 17.5% (inactive); in assay [8] it was 20% (inactive). In assay [2], the inhibition of aggregation is -7.5% (inactive). Moreover, the nuclei count in assay [2] turned out to be 112%; in assay [3], 133%. Also, in assay [4], the fluorescence slope was -0.514 (inactive). The NADPH fluorescence slope in assay [5] is 3e-05 (inactive). Also, the slope in assay [6] is 0.00469 (inactive).

By inhibition is commonly meant the relative decrease from the control value, in per cent.
